Experiment [1] relates to MKL-1. Briefly: qHTS assay to identify novel small-molecules to repurpose for Merkel cell carcinoma treatment (AID 1296009). Also: nearly all actives have a fitted effect of over 60% in size. To be noted: MCC and control cell lines, CellTiter-Glo viability, 72 h; series mostly up to 46 µM. The essentials:
(§1)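 qHTS format: cells treated with library compounds in DMSO across 8 (NPC) or 11 (MIPE) concentrations. Readout after 72 hr at 37 degree celsius was CellTiter-Glo luminescence.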
(In general: In qHTS, concentration-response curves come from the screen itself.)

The test system of experiment [2] is MKL-2. The experiment is described as above. To be noted: MCC and control cell lines, CellTiter-Glo viability, 72 h; series mostly up to 46 µM. The essentials: as §1
In general terms: Cellular ATP, detected with luciferase, serves as a proxy for viable cell number.

Experiment [3] deals with NIH3T3. Described as above. The note with it: MCC and control cell lines, CellTiter-Glo viability, 72 h; at 44.8 µM (top of the series) unless noted. The essentials: as §1
Experiment [4] relates to UISO. The experiment is described as above. To be noted: MCC and control cell lines, CellTiter-Glo viability, 72 h; series mostly up to 46 µM. In short, it runs like this: as §1
Experiment [5] concerns WaGa. Described as above. To be noted: MCC and control cell lines, CellTiter-Glo viability, 72 h; series mostly up to 46 µM. In short, it runs like this: as §1
Experiment [6] concerns C33A. Briefly: Primary qHTS to identify gynecologic anti-cancer compounds using libraries of approved drugs and bioactive compounds (AID 1345084). Also: nearly all actives have a fitted effect of over 55% in size. To be noted: Gynecologic cancer cell panel viability, ATPlite luminescence, 48 h; series mostly up to 57.5 µM. The essentials: (§2)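 Cytotoxicity screen measuring ATP content by luciferase luminescence. Each compound is applied at five concentrations for 48 h at 37 C with 5% CO2.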

Experiment [7] has as its system CAOV3. The description is as above. To be noted: Gynecologic cancer cell panel viability, ATPlite luminescence, 48 h; series mostly up to 57.5 µM. The essentials:
as §2

Experiment [8] relates to CASKI. The description is as above. To be noted: Gynecologic cancer cell panel viability, ATPlite luminescence, 48 h; series mostly up to 57.5 µM. In short, it runs like this: as §2
For experiment [9], the system named is Es-2. Described as above. The note with it: Gynecologic cancer cell panel viability, ATPlite luminescence, 48 h; series mostly up to 57.5 µM. In short, it runs like this:
as §2

The test system of experiment [10] is HeLa. The experiment is described as above. The note with it: Gynecologic cancer cell panel viability, ATPlite luminescence, 48 h; series mostly up to 57.5 µM. In short, it runs like this: as §2
For experiment [11], the system named is Hek293T. The description is as above. To be noted: Gynecologic cancer cell panel viability, ATPlite luminescence, 48 h, control line for the selectivity index; series mostly up to 57.5 µM. In short, it runs like this:
as §2

In experiment [12] the test system is JEG-3. Described as above. The note with it: Gynecologic cancer cell panel viability, ATPlite luminescence, 48 h; series mostly up to 57.5 µM. The essentials: as §2
The test system of experiment [13] is OV90. Described as above. To be noted: Gynecologic cancer cell panel viability, ATPlite luminescence, 48 h; series mostly up to 57.5 µM. In short, it runs like this:
as §2

In experiment [14] the test system is PA-1. Described as above. The note with it: Gynecologic cancer cell panel viability, ATPlite luminescence, 48 h; series mostly up to 57.5 µM. The essentials:
as §2

In experiment [15] the test system is SKOV3. Described as above. To be noted: Gynecologic cancer cell panel viability, ATPlite luminescence, 48 h; series mostly up to 57.5 µM. The essentials: as §2
For experiment [16], the system named is Tov-21-G. Described as above. The note with it: Gynecologic cancer cell panel viability, ATPlite luminescence, 48 h; series mostly up to 57.5 µM. The essentials: as §2
Experiment [17] relates to Tov112D. The experiment is described as above. To be noted: Gynecologic cancer cell panel viability, ATPlite luminescence, 48 h; series mostly up to 57.5 µM. In short, it runs like this: as §2
The nature of experiment [18]: Drug repurposing screens with cells derived from glioblastoma tumor samples (AID 1345199). Also: nearly all actives have a fitted effect of over 40% in size. To be noted: GBM patient neurospheres viability, ATP luminescence, 48 h. In short, it runs like this:
(§3)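 Four patient lines of CD133+ GBM neurospheres were screened at several concentrations; hits were retested in those lines plus three slower-growing GBM lines, using 48-hour treatment and ATP-based viability.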

Experiment [19] has as its system astro. The experiment is described as above. The note with it: viability, ATP luminescence, 48 h; series mostly up to 45.9 µM. In short, it runs like this:
as §3

The test system of experiment [20] is MCC-26. In words: qHTS assay to identify novel small-molecules to repurpose for Merkel cell carcinoma treatment (AID 1296009). Also: nearly all actives have a fitted effect of over 60% in size. The note with it: MCC and control cell lines, CellTiter-Glo viability, 72 h; series mostly up to 46 µM. The essentials:
as §1

Setting [21] is: at 20 µM (top of the series), tumour line C.
[22] abbreviates: at 45.9 µM (top of the series), tumour line B.
The mark [23] stands for this setting: at 45.9 µM (top of the series), tumour line D.
Setting [24] is: at 46.1 µM (top of the series), tumour line C.
The mark [25] stands for this setting: at 21.3 µM (top of the series), tumour line A.

Several values for one entry are separate records, joined by “and”; a condition that tells them apart may be missing. Equal values may be shown once. Results filed as inconclusive are left out. Some compounds were tested as several samples or in several runs, with calls that do not always agree. Unmarked numbers belong to inactive results. Activity calls are given as the source filed them. Calls follow the shape of the dose curve; as a rule, active = well fitted curve in the direction sought with a large enough effect; inconclusive = small, poorly fitted or top-dose-only effect, or another doubt; inactive = no such curve, though single readings can be large; an effect the other way counts as inactive or inconclusive.
% is scaled to controls: 0 for no effect and ±100 for the full control effect; potency is read from the fitted curve at half-maximal effect.

As to `CC1CC(OC(=O)C(O)c2ccccc2)CC(C)(C)N1C` (stereo not drawn), the Potency entry in [1], in experiment [2], in experiment [4], in experiment [5], in experiment [6] and in experiment [7] was “inactive” each time. Further, the Potency result in [8], in [9], in experiment [10], in [11], in experiment [12] and in [13] was “inactive” throughout. Further, the Potency result in experiment [14], in experiment [15], in [16], in experiment [17] and in experiment [19] was “inactive” each time. Besides, in experiment [3], the compound was called inactive. Also, the activity, negative = cell killing in [18] (setting [21]) is 14.2%; in experiment [18] (at 21.2 µM (top of the series), tumour line B), 1.64%; in experiment [18] (at 21.2 µM (top of the series), tumour line D), -6.11%; in experiment [18] (setting [22]) it was -1.01%; in [18] (setting [23]), 1.15%; in [18] (at 46 µM (top of the series), tumour line A), -25.8%. Further, the activity, negative = cell killing in experiment [18] (setting [24]) is -11%.
Turning to `CC/C=C(\C(=O)N[C@@H]1C(=O)N2C(C(=O)OCOC(=O)C(C)(C)C)=C(COC(N)=O)CS[C@H]12)c1csc(N)n1`, the Potency result in experiment [20], in experiment [1], in experiment [2], in experiment [4], in experiment [6] and in experiment [7] was “inactive” in each case. In addition, the Potency result in experiment [8], in experiment [9], in experiment [10], in [11], in experiment [12] and in [13] was “inactive” in each case. Further, the Potency entry in [14], in [15], in experiment [16], in experiment [17] and in experiment [19] was “inactive” throughout. Moreover, the activity, negative = cell killing in experiment [18] (setting [22]) was -9.61% and -1.73%; in experiment [18] (setting [23]) it was -14.3% and 0.361%; in experiment [18] (setting [24]), -12.1% and -5.64%. The Potency in experiment [18] (tumour line A) was 17.8 µM (active).
For `OCc1cc(C(O)CNCCCCCCOCCCCc2ccccc2)ccc1O` (stereo not drawn), the Potency entry in experiment [20], in experiment [1], in [5], in experiment [6], in experiment [8] and in experiment [9] was “inactive” in each case. Also, the Potency entry in experiment [10], in experiment [12], in experiment [16] and in experiment [17] was “inactive” in each case. The Potency is 22.4 µM (active) in [7] and 11.2 µM (active) in experiment [19].
Consider `O=C(O)[C@@H]1CSCN1`, for which the Potency result in experiment [1], in experiment [2], in experiment [4], in [5], in experiment [6] and in [7] was “inactive” each time. In addition, the Potency entry in [8], in [9], in experiment [10], in experiment [11], in experiment [12] and in experiment [13] was “inactive” throughout. The Potency entry in experiment [14], in experiment [15], in [16], in experiment [17] and in experiment [19] was “inactive” each time. Besides, the outcome in [3] was inactive. The activity, negative = cell killing in experiment [18] (setting [22]) is 0.874%; in [18] (setting [23]), 4.12%; in experiment [18] (setting [24]) it was -12.1%.
For the compound `CC(C(O)c1ccc(O)cc1)N1CCC(Cc2ccccc2)CC1` (stereo not drawn), the Potency entry in experiment [20], in experiment [1], in [2], in [4], in experiment [5] and in [6] was “inactive” each time. For the same compound, the Potency entry in experiment [8], in [9], in experiment [10], in [11], in [12] and in [14] was “inactive” each time. In addition, the Potency entry in experiment [15], in [16], in [17] and in [19] was “inactive” in each case. For the same compound, in [18] (setting [24]), the activity, negative = cell killing was -15.9%. The Potency in experiment [18] (tumour line A) was 2.82 µM (active); in experiment [18] (tumour line B) it was 35.5 µM (active); in experiment [18] (tumour line D), 12.6 µM (active).
For the compound `[Cl][In]([Cl])[Cl]`, the Potency result in experiment [20], in experiment [1], in experiment [2], in experiment [5], in experiment [6] and in experiment [8] was “inactive” in each case. Moreover, the Potency result in [9], in experiment [10], in [12], in experiment [13], in [14] and in experiment [15] was “inactive” in each case. In addition, the Potency entry in [16], in experiment [17] and in experiment [19] was “inactive” each time.
As to `CN(C)CCCN1c2ccccc2CCc2ccccc21`, the Potency entry in experiment [20], in [1], in experiment [6], in experiment [7], in experiment [8] and in experiment [12] was “inactive” in each case. Also, the Potency in experiment [5] was 23.7 µM (active); in experiment [18] (tumour line A) it was 4.47 µM (active); in experiment [18] (tumour line D), 12.6 µM (active). Besides, in experiment [18] (setting [24]), the activity, negative = cell killing was -2.23%.
`OCCN1CCN(CCCN2c3ccccc3Sc3ccc(Cl)cc32)CC1`: the Potency is 26.6 µM (active) in experiment [20]; 26.6 µM (active) in experiment [4]; 20 µM (active) in experiment [6]; 25.1 µM (active) in experiment [8]; 15.8 µM (active) in experiment [13]; 28.2 µM (active) in experiment [15]. For the same compound, the Potency in experiment [17] is 25.1 µM (active); in experiment [18] (tumour line A), 3.16 µM (active); in [18] (tumour line B), 8.91 µM (active); in experiment [18] (tumour line D) it was 10 µM (active). Also, the Potency entry in experiment [10] is “inactive”. In addition, the activity, negative = cell killing in [18] (setting [21]) is -18%.
Regarding `c1ccc2c(CC3=NCCN3)cccc2c1`, the Potency result in experiment [20], in experiment [1], in [2], in experiment [4], in experiment [5] and in experiment [6] was “inactive” each time. The Potency entry in experiment [8], in experiment [9], in [10], in experiment [11], in experiment [12] and in [13] was “inactive” throughout. Besides, the Potency result in experiment [14], in experiment [15], in experiment [16], in [17] and in experiment [19] was “inactive” throughout. Moreover, the activity, negative = cell killing is -11.3% and -15.4% in experiment [18] (setting [23]); -1.52% and -0.846% and -3.97% in experiment [18] (setting [24]).
Consider `Nc1ccc(S(=O)(=O)NC(=O)c2ccccc2)cc1`, for which the activity, negative = cell killing in [18] (setting [25]) is -8.76%.
The same measure, in the same setting: the value for `C[C@H](N)[C@H](O)c1cccc(O)c1` was -12.7%.
Consider `COCCOC(=O)C1=C(C)NC(C)=C(C(=O)OC/C=C/c2ccccc2)C1c1cccc([N+](=O)[O-])c1` (stereo not drawn), for which, in experiment [18] (tumour line C), the Potency was 18.4 µM (active).

For the origin of these results see PubChem BioAssay (NCATS).
